# Source: PubChem (National Center for Advancing Translational Sciences (NCATS))
# Shiga toxin inh: A qHTS for Small Molecule Inhibitors of Shiga Toxin; AID 2315, 2010; Vero cells, Shiga toxin protein synthesis inhibition reporter; inhibition, % at 38.7 µM; 9.2% of 290,000 active; in the data active = inhibition mostly above about 28%, no sharp cut-off; inactive = mostly below about 43%; note: 0% is about no effect
# Pf growth 48h: Primary qHTS for delayed death inhibitors of the malarial parasite plastid, 48 hour incubation; P. falciparum luciferase growth in erythrocytes, 48 h; Potency, µM (series often up to 28.7 µM), for inactives: at the highest dose activity change, negative = inhibition, hits mostly inhibitors; 5.9% of 310,000 active; note: potency is the fitted concentration of half-maximal effect; % is set by controls: 0 for no effect and ±100 for the full control effect
#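 Cell-based growth assay: transgenic P. falciparum expressing firefly luciferase, cultured in red cells within RPMI 1640 containing 0.5% w/v Albumax, 24 mM bicarbonate and gentamycin. A drop in luciferase activity indicates inhibition.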
# Cycloheximide cs: Cycloheximide Counterscreen for Small Molecule Inhibitors of Shiga Toxin | cell reporter, cycloheximide protein synthesis inhibition counterscreen | max response, % | 12% of 300,000 active; in the data active = max response mostly above about 13%, no sharp cut-off; inactive = mostly below about 14%; note: read at 38.3 µM for the half of the compounds with a filed dose; 0% is about no effect
# NS1 function inh: qHTS Assay for Inhibitors of Influenza NS1 Protein Function; Potency, µM (titrated, usually from 46.1 µM), for inactives: at the top dose activity, positive = more growth; 0.4% of 270,000 active; calls by dose curve; note: potency is the fitted concentration of half-maximal effect; actives are rising curves; nearly all actives have a fitted effect of over 50% in size
#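 Compounds were scored for reversing the slow growth caused by influenza A NS1 in S. cerevisiae, measured by optical density at 600 nm. Assay medium contained 2% galactose at pH 6.0; NS1-free yeast of the same strain were the positive control.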
# Pf growth 96h: Primary qHTS for delayed death inhibitors of the malarial parasite plastid, 96 hour incubation; AID 504834, 2011; P. falciparum luciferase reporter growth, 96 h; Potency, µM (series often up to 28.7 µM), for the others: at the top dose activity change, negative = inhibition, usual class: inhibitors; 6.9% of 320,000 active; note: potency is the fitted concentration of half-maximal effect; % is set by controls: 0 for no effect and ±100 for the full control effect
#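 Readout is luminescence from an integrated firefly luciferase in P. falciparum. Red cells, 2% hematocrit and 0.05% parasitemia final, were cultured with compound through two parasite generations (96 hours) at 37 C, 5% CO2.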
# Starred values were filed as active, the others as inactive; i = inactive; ? = inconclusive; · = no result given; [ ] = remark or other dose. In the library only some 21% were active in any assay of this set; here they are far more common. Unless noted, calls come from the whole dose curve; as a rule, active = well fitted inhibition curve with a large enough effect; inconclusive = small, poorly fitted or top-dose-only effect, or another doubt; inactive = no such curve, though single readings can be large or run the other way.
SMILES,Shiga toxin inh,Pf growth 48h,Cycloheximide cs,NS1 function inh,Pf growth 96h
CCN1CCC(CNCc2cn(-c3ccc(OC)cc3)nc2-c2ccccc2Cl)C1 (centres undefined),1.1,2.08µM*,0.8,1.8%,?
CSc1cccc(NS(=O)(=O)c2cccc3nsnc23)c1,-12.8,-9.8%,-2.0,-4.8%,·
O=C(N/N=C/CCc1ccccc1)c1ccccc1,52.9*,17.8%,37.4*,10.7%,-26.3%
CCOC(=O)C(=NCC1CCCO1)NNc1ccccc1Cl (centres undefined),18.8,-5.0%,-3.4,-47.6%,22.9%
CCN(CC)CCNC(=O)C1c2ccccc2C(=O)N(CCOC)C1c1ccc(F)cc1 (centres undefined),-4.2,5.8%,-3.0,-6.4%,?
C=CCn1cccc(C(=O)Nc2ccc(OCC)cc2)c1=O,95.1*,i,35.3*,·,124.8%
CC1CCc2sc(C(=O)NNC(=S)NC3CC3)cc2C1 (centres undefined),24.1,51.4%,20.8*,2.2%,20.1%
Cc1[nH]c2ccccc2c1C(=O)C(=O)NC1CC1,94.2*,48.7%,48.1*,15.7%,?
Cn1nc(C(C)(C)C)cc1C(=O)Sc1cccc(Br)c1,-4.3,14.6%,1.5,0.0%,14.8%
COc1ccc(OC)c(NC(=O)c2cc3sccc3n2C)c1,29.1,27.0%,5.6,-48.5%,2.5%
Oc1cc(-n2cccn2)c(O)cc1-n1cccn1,70.1*,8.2%,37.0*,-50.0%,-1.5%
CC(C)(C)CC(=O)Nc1ccc(-c2cn3cccnc3n2)cc1,72.1*,66.9%,38.8*,1.2%,-17.2%
CCc1nc2ccccc2n1Cc1ccccc1F,-7.6,-15.8%,1.5,-1.5%,-12.5%[5.75 µM]
Cc1cccc(C)c1NC(=S)NC(=O)CCc1ccccc1,0.9,?,-2.1,-2.6%,?
O=C(Nc1ccc2c(c1)OCCO2)c1cccc(S(=O)(=O)N2CCOCC2)c1,68.2*,79.4%,27.6,-12.8%,·
CC(C(=O)Nc1cc([N+](=O)[O-])ccc1Cl)N1CCN(c2ccccc2O)CC1 (centres undefined),-6.9,6.57µM*,1.3,-4.4%,?
CCOc1ccc(S(=O)(=O)NCCCN2CCCC2=O)cc1,-8.4,-6.1%,-4.0,-1.2%,44.9%
O=c1oc2ccccc2cc1-c1nnc(NCc2ccco2)s1,70.2*,·,32.2*,-11.1%,186.5%
Cc1ccc(Cl)c2c(N=Nc3ccccc3)c(O)[nH]c12,65.9*,147.7%,17.6*,4.5%,-26.9%
Cc1ccccc1Cn1c2ccccc2c2cn[nH]c(=O)c21,-17.1,?,-4.9,13.8%,10.4µM*
COc1ccccc1NC(=O)c1ccc2c(=O)n3c(nc2c1)CCC3,·,35.9%,·,·,?
CCN(CCO)CCCC(C)Nc1ccnc2cc(Cl)ccc12 (centres undefined),3.9,0.151µM*,-2.7,·,0.169µM*
O=C(NCCO)c1nc(C(=O)c2ccc(Cl)cc2)c2ccccc2n1,·,0.0%,·,·,23.5%
O=C(N/N=C/c1cccnc1)c1[nH]ncc1Br,49.6*,18.8%,36.6*,5.8%,11.4%
Cc1ccsc1/C=N\NC(=O)c1cc(C(C)(C)C)[nH]n1,104.2*,0.0%,23.6*,-0.6%,?
SMILES,Shiga toxin inh,Pf growth 48h,Cycloheximide cs,NS1 function inh,Pf growth 96h
CCOc1ccc(NC(=O)CSc2nc3ccccc3nc2N2CC(C)OC(C)C2)cc1 (centres undefined),2.0,?,9.7,21.1%,9.28µM*
COc1ccc2nc(Nc3ccccc3)sc2c1,60.0*,i,30.2*,·,497.7%
CCn1ccc(C(=O)Nc2ccc(S(=O)(=O)Nc3ccccc3OC)cc2)n1,21.1,·,16.7,-13.5%,·
CC(=O)Nc1ccc(OCC(O)Cn2c(C(C)C)nc3ccccc32)cc1 (centres undefined),-7.3,-0.7%,-5.7,3.3%,2.33µM*
COc1cc(C(=S)N2CCCC2)ccc1OS(=O)(=O)c1ccc(NC(C)=O)cc1,31.3,2.08µM*,3.2,·,126.2%
CCN(CCNC(=O)CN1CCN(Cc2ccc(Cl)cc2)C1=O)c1ccccc1,-1.8,·,-3.3,-36.7%,?
CCN(C(=O)c1cn(C)c(=O)c2ccccc12)c1ccccc1F,-4.8,-15.5%,-2.2,9.5%,1.6%
C=CCOc1c(OC)cc(/C=N/Nc2cccc(C(=O)O)c2)c(Br)c1Br,187.2*,50.1%,49.9*,-15.1%,42.7%
COc1ccc(OCCOc2ccc(S(=O)(=O)N3CCCC3)cc2C(N)=O)cc1,·,-8.3%,·,·,3.7µM*
Cc1ccc2[nH]c(=O)c(CN(C(=O)c3cccc([N+](=O)[O-])c3)C(C)C)cc2c1,25.2,9.6%,-2.2,-15.8%,0.0%
CCC(C)Nc1nc(N)c([N+](=O)[O-])c(N2CCCCCC2)n1 (centres undefined),-4.7,?,-3.1,-92.5%,?
Cc1ccc(-c2nc3cnccn3c2Nc2ccc3c(c2)OCO3)cc1,10.9,·,2.7,-49.3%,?
CCCn1c2ccccc2c2cnn(CC(=O)NCCCN3CCCCC3)c(=O)c21,-6.7,-8.6%,-1.6,3.3%,?
CCN1C(=O)[C@@H]2[C@@H](c3ccc(-c4ccc(F)cc4)c(OC)c3)N3CCCC[C@@]3(C(=O)OC)[C@@H]2C1=O,·,10.4µM*,·,·,7.38µM*
CCOc1ccc(CO[C@@H]2O[C@H](CO)[C@@H](O)[C@H](O)[C@H]2NC(C)=O)cc1OC,-3.4,34.9%,7.5,1.4%,?
CC(C)C(=O)Nc1cccc(NC(=O)c2ccc(Cl)cc2Cl)c1,13.5,5.4%,2.0,3.2%,-1.1%
Cc1ccc2[nH]c(O)c(N=NC(=O)C3CC3c3ccccc3)c2c1Br (centres undefined),-10.8,?,-4.8,0.5%,-15.0%
O=C(Cc1ccc(Cl)cc1)NC1CCCN(Cc2ccccc2F)C1 (centres undefined),-6.3,9.4%,-0.6,0.1%,69.2%
COC(=O)[C@@]12CCCN1[C@H](c1ccc(-c3ccc(F)cc3)cc1)[C@H]1C(=O)N(C)C(=O)[C@H]12,·,1.17µM*,·,·,?
Cc1cccc(NN=C2c3ccccc3-c3ccccc32)c1,17.3,6.0%,16.2,1.8%,82.8%
O=C(OCC(=O)N1CCc2ccccc2C1)c1ccc(OC(F)F)cc1,·,-0.1%,·,·,-17.5%
Clc1ccc(-c2csc(=Nc3cccnc3)n2CCCn2ccnc2)cc1Cl,-13.4,11.7µM*,-7.1,-15.5%,4.65µM*
COc1cc2cc(/C=C/C(=O)c3ccco3)c(Cl)nc2cc1OC,68.0*,-6.6%,15.6,-3.7%,·
